A selection: hits, their analogues and other compounds. The true share with any hit is near 3.9%.
esBAF inh – blocks esBAF chromatin remodeling in mouse ES cells. Bmi1-luciferase knock-in reporter, 24 h; 100% = twice the neutral-well signal. reporter increase, % at 12.5 µM. actives 2% (n = 350,000). AID 602393; in the data active = activation above about 40%; inconclusive = no clear call, values can overlap the other calls;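 note: a rise in the Bmi1 reporter signal indicates esBAF inhibition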
HSF1 activator – increases HSF-1 driven luciferase reporter signal; NIH3T3-HGL HSF-1 luciferase reporter, MG132, 8 h; 100% = twice DMSO control signal; actives 1.7% (n = 300,000); activation, % at 9 µM;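 active = mean replicate activation of at least 50% with a set share of replicates each reaching 50%; inconclusive = only one of those two conditions met; inactive = mean below 50% and too few replicates reaching it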
MITF TRPM1 HTS – MITF TRPM1 promoter activation in melanoma cells; activation, % at 12.5 µM; SK-MEL-5 TRPM1-promoter luciferase, 24 h; % of positive control, neutral wells = 0; actives 0.75% (n = 300,000);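 active = mean activation of at least 80% with every replicate also reaching 80%; inconclusive = mean reaches 80% but some replicate falls short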
HSF1 inh – HSF1 inhibition; NIH3T3-HGL HSE-luciferase, MG132-induced, luminescence 8 h; stronger effect = lower value; activity change, negative = inhibition, % at 7.5 µM (by protocol); actives 0.77% (n = 300,000); AID 2098;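 active = more than half of replicate wells show activity change below -50%, luminescence cut by over half; inconclusive = some wells, but at most half, below -50%; inactive = no replicate well below -50%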;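 note: luciferase reports HSF-1 transcriptional activity via heat shock element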
Wnt act – activates Wnt/beta-catenin signaling in a reporter cell assay. activator, plate reader. activation, % at 9.35 µM. AID 743398. actives 1.2% (n = 300,000); in the data active = activation above about 30%, passing the limit was not always enough; inconclusive = no clear call, values can overlap the other calls
A number is an active result; – = inactive; ? = inconclusive; · = no result shown.

SMILES	esBAF inh	HSF1 activator	MITF TRPM1 HTS	HSF1 inh	Wnt act
COc1ccc(NC(=O)N(C)C[C@H]2Oc3ncc(C#C[C@H](C)O)cc3C(=O)N([C@@H](C)CO)C[C@@H]2C)cc1	–	·	·	·	·
Cc1ccc(C)c(N2CCN(C(=O)c3cc(S(=O)(=O)N4CCCC4)cn3C)CC2)c1	–	–	·	-68	–
CC(=O)Nc1ccc(NC(=O)c2ccc3sc([C@H]4C[C@H](O)[C@@H](CO)O4)nc3c2)cc1	–	·	·	·	–
Cc1nc(NC(=S)NC(=O)COc2ccccc2Cl)ccc1Br	·	–	–	–	–
CCCC#Cc1ccc([C@@H]2[C@H]3CN(CCC)CCCCN3[C@H]2CO)cc1	–	·	·	·	·
C[C@H](NC(=O)[C@H]1[C@H](CO)[C@H]2Cn3c(ccc(/C=C/c4ccccc4)c3=O)[C@@H]1N2)c1ccccc1	–	·	·	·	·
CC1=C(/C=C/C(C)=C/C=C/C(C)=C\C(=O)O)C(C)(C)CCC1	–	–	–	–	–
CCc1ccc(NC(=O)c2cc(C)on2)cc1	–	58	?	–	–
O=C(c1ccc(N2CCOCC2)cc1)c1cccs1	–	–	·	–	42
CC(C)NC(=O)N(C)C[C@H]1OCCCC[C@@H](C)Oc2ccc(NS(=O)(=O)c3ccccc3)cc2C(=O)N([C@H](C)CO)C[C@@H]1C	–	·	·	·	·
CC1=CC(=O)C=C(C)C1=NOS(=O)(=O)c1ccccc1	–	–	–	–	–
S=C(c1ccc(-c2cccc(Cl)c2)o1)N1CCOCC1	?	–	139	–	–
Cc1nc2ccc(NC(=O)CCC3CCCC3)cc2s1	50	–	–	–	–
CN1C(=O)c2cc(NC(=O)C3CC3)ccc2OC[C@H]2O[C@H](CC(=O)NCCc3ccncc3)CC[C@@H]21	–	·	·	·	·
Cc1sc(=NC(=O)c2ccco2)n(C)c1-c1ccc(F)cc1	·	–	101	–	·
O=C(Nc1ccc2c(c1)C(=O)NC2=O)c1ccc(Cl)s1	–	–	–	–	–
CCC(Sc1nc2ccccc2c(=O)[nH]1)C(=O)Nc1ccc(C(C)=O)cc1 (stereo unspecified)	70	–	–	–	–
O=C(N/N=C/c1ccccc1[N+](=O)[O-])c1cccs1	·	61	·	–	45
COc1ccc(OC)c(S(=O)(=O)CC(=O)c2cc3ccccc3oc2=O)c1	·	·	·	·	–
O=C(c1ccco1)N1CCCN(Cc2cn[nH]c2-c2ccc(-c3ccccc3)cc2)CC1	·	76	–	–	–
CO[C@@H]1CN(C)C(=O)c2cc(NC(=O)Nc3cccc(F)c3)ccc2OC[C@@H](C)N(C(=O)Nc2cccc(F)c2)C[C@H]1C	–	·	·	·	·
CC(=O)C(Sc1nn(C)c(=S)s1)C(=O)Nc1ccccc1 (stereo unspecified)	77	–	–	–	·
CCOC(=O)/C=C/[C@H]1CC2(CCO1)SCCCS2	55	·	–	·	–
O=C(Nc1ccc(Cl)cc1)N[C@H]1CC[C@H](CCNS(=O)(=O)c2ccccc2F)O[C@@H]1CO	–	·	·	·	·
Fc1ccc(-c2cn3ccccc3n2)cc1	–	60	–	–	–
SMILES	esBAF inh	HSF1 activator	MITF TRPM1 HTS	HSF1 inh	Wnt act
O=C(CC(F)(F)F)N1C[C@H]2[C@@H](c3ccccc31)[C@H](CO)N2C(=O)c1ccncc1	–	·	·	·	·
N/C(=N\OC(=O)COc1ccc2ccccc2c1Br)c1ccccn1	85	83	?	–	44
COc1cc(NC(=O)c2cccs2)c(C(=O)OCC(=O)c2cc(C)n(-c3ccc(F)cc3)c2C)cc1OC	–	–	–	-64.4	–
N#Cc1cccn1-c1nccs1	·	–	–	-86	–
COc1ncnc2c1cnn2-c1ccccc1	–	–	·	–	–
COc1ccc(C(=O)c2c3ccccc3[n+]([O-])n2CCCN)cc1	–	–	–	–	–
CC(C)Cc1cc(C(=O)Nc2cc(Cl)ccc2Cl)no1	–	–	–	–	–
COc1ccc(S(=O)(=O)Nc2ccc3c(c2)CC(=O)N([C@H](C)CO)C[C@H](C)[C@@H](CN(C)Cc2ccc(Oc4ccccc4)cc2)O3)cc1	–	·	·	·	·
CC(=O)Nc1ccc2nc(NC(=O)COc3ccccc3Cl)sc2c1	60	–	89	–	–
COCCNC(=S)N/N=C1\CC(C)CC(C)(C)C1 (stereo unspecified)	–	–	–	–	34
COc1ccc(NC(=O)c2cc(C3CCCCN3S(=O)(=O)Cc3ccccc3)on2)cn1 (stereo unspecified)	50.6	·	·	·	–
Cc1cccc(N2CCN(C(=O)c3cc(S(=O)(=O)N4CCCC4)cn3C)CC2)c1C	–	–	·	–	–
O=C(NC1CCCC1)c1cc(-c2ccccc2Cl)on1	–	–	–	–	?
Clc1ccc(-c2nnc(CCc3ccccc3)o2)c(Cl)c1	60	69	?	–	–
C=CCn1c(C)cc(C(=O)COC(=O)c2cncc(Br)c2)c1C	–	·	93	·	–
COc1ccc(-c2cc(=O)c3cc(C)ccc3[nH]2)cc1	–	–	107	–	45
Cc1ccc(Nc2nnc(SCC(=O)NCC3CCCO3)s2)cc1C (stereo unspecified)	46.9	·	–	·	–
CC(=O)N(C)C[C@H]1Oc2cc(C#Cc3cccc(F)c3)ccc2S(=O)(=O)N([C@@H](C)CO)C[C@H]1C	–	·	·	·	·
CC(/C=N/Nc1nc2ccccc2[nH]1)=C\c1ccccc1	·	–	–	–	53
C[C@H](CO)N1C[C@H](C)[C@@H](CN(C)Cc2ccccc2)OCCCC[C@H](C)Oc2ccc(NC(=O)Nc3ccccc3)cc2C1=O	–	·	·	·	·
C[C@@H](NC(=O)C[C@@H]1CC[C@@H](NC(=O)CN2CCOCC2)[C@@H](CO)O1)c1ccccc1	–	·	·	·	·
O=C(C[C@@H]1C=C[C@@H](NS(=O)(=O)c2ccc(F)cc2)[C@@H](CO)O1)NCc1ccncn1	–	·	·	·	·
COCC(=O)N(C)C[C@@H]1Oc2cc(-c3ccncc3)ccc2S(=O)(=O)N([C@H](C)CO)C[C@@H]1C	–	·	·	·	·
CCN(Cc1ccccc1)C(=O)C1CCN(C/C(C)=C/c2ccccc2)CC1	–	88	–	–	–
COc1ccc(C(=O)c2c3ccccc3[n+]([O-])n2CCC(N)=O)cc1	47	–	–	–	–
SMILES	esBAF inh	HSF1 activator	MITF TRPM1 HTS	HSF1 inh	Wnt act
N/C(=N\OC(=O)c1ccc(F)cc1)c1ccccc1	–	–	–	–	·
COc1ccccc1/C=C/c1nc2ccc(OC(C)=O)cc2c(=O)o1	–	–	–	–	–
C=CCc1cccc(/C=C/c2cc(=O)c3ccccc3[nH]2)c1O	·	55	–	–	–
COCC#Cc1cnc2c(c1)C(=O)N([C@H](C)CO)C[C@@H](C)[C@H](CN(C)C(=O)Nc1ccccc1F)O2	–	·	·	·	·
O=[N+]([O-])c1cc(C=NN2CCCCCC2)ccc1Cl	74	·	–	·	40
CO[C@@H]1CN(C)C(=O)c2ccc(NC(=O)Nc3ccc4c(c3)OCO4)cc2OC[C@H](C)NC[C@H]1C	93	·	·	·	·

Bioassay records (PubChem BioAssay)
